Experimental findings from the antibiotic and cytotoxicity screens of Wong et al. (2023) are described below.

Structures are written as SMILES. Screen size: about 39,000 compounds; about 500 (1.3%) were called active. For the sample, actives were picked, then their nearest neighbours and some compounds at random.

This experiment deals with S. aureus RN4220. As to the kind of experiment: growth inhibition call (relative growth <= 0.2). The following applies: 50 µM.
For the molecule `Cc1ccc(-n2cnc3cc(NCc4cccs4)ccc32)cc1`, the growth inhibition call was “inactive”. Regarding `O=C(Nc1cc(Cl)ccc1Cl)c1cc(Br)ccc1NS(=O)(=O)c1ccc(Cl)c([N+](=O)[O-])c1`, the growth inhibition call is “active”. The result for `Cc1nnc(SCC2=C(C(=O)O)N3C(=O)[C@@H](N)[C@H]3SC2)s1` reads “inactive”; that for `COCCOC(=O)N1C(=O)[C@@]2(c3cc(C#CCC(C(=O)OC)C(=O)OC)ccc31)[C@H](C(=O)N1CCCCCCC1)[C@H]1C(=O)O[C@H](c3ccccc3)[C@H](c3ccccc3)N1[C@@H]2c1ccc(O)cc1`, “active”; that for `Oc1c(Cl)cc(Cl)c(Cl)c1Cc1c(O)c(Cl)cc(Cl)c1Cl`, “inactive”. The entry for `C[C@H]1N(c2cnn(C)c2)C(=O)COC12CCN(S(C)(=O)=O)CC2` is “inactive”; for `COc1ccc(NC(=O)N(C)C[C@@H]2OCCCC[C@H](C)Oc3ccc(NC(=O)Nc4ccc5c(c4)OCO5)cc3C(=O)N([C@@H](C)CO)C[C@@H]2C)cc1` it is “inactive”; for `COc1ccc2c3c([nH]c2c1)[C@H](CO)N(C[C@]13CCN(CC1)CC1CCCCC1)C(=O)Nc1cccc(c1)F` it is “inactive”. For `CS(=O)(=O)c1ccc(C(O)C(CF)NC(=O)C(Cl)Cl)cc1` (configuration not stated), the growth inhibition call was “active”. Regarding `CN(C)c1cc(NC(=O)CNC(C)(C)C)c(O)c2c1C[C@H]1C[C@H]3[C@H](N(C)C)C(=O)[C@@H](C(N)=O)C(=O)[C@@]3(O)C(=O)[C@H]1C2=O`, the growth inhibition call was “inactive”. With `O=C(NOC[C@H](O)CO)c1cc(Br)c(F)c(F)c1Nc1ccc(I)cc1F`, the growth inhibition call was “inactive”. With `CCCNC(=O)N1[C@@H]2c3cccc(=O)n3C[C@H]1[C@H](CO)[C@H]2C(=O)NCC(F)(F)F`, the growth inhibition call is “inactive”. In the case of `O=C(NO)c1ccc(C(=O)N/N=C/[C@H](O)[C@@H](O)[C@H](O)CO)cc1`, the growth inhibition call is “inactive”. On to `C[C@@H]1CN([C@@H](C)CO)C(=O)c2cc(NC(=O)Nc3ccc4c(c3)OCO4)ccc2O[C@@H](C)CCCCO[C@@H]1CN(C)C(=O)C1CCCCC1`, for which the growth inhibition call is “inactive”. With `Cn1c(=O)c2c(ncn2CC(=O)N2CCN(c3ccccc3F)CC2)n(C)c1=O`, the growth inhibition call was “inactive”. On to `C[C@H](CO)N1C[C@H](C)[C@H](CN(C)C(=O)Nc2ccc(C(F)(F)F)cc2)Oc2c(NC(=O)C3CCCCC3)cccc2C1=O`, for which the growth inhibition call was “inactive”.

Consider `COc1ccc(CN(C)C[C@@H]2Oc3ccc(NC(=O)Nc4ccc(C(F)(F)F)cc4)cc3C(=O)N([C@H](C)CO)C[C@@H]2C)cc1`, for which the growth inhibition call was “active”. `COc1ccc(S(=O)(=O)N(C)C[C@@H]2OCCCC[C@@H](C)Oc3ccc(NC(=O)NC4CCCCC4)cc3C(=O)N([C@H](C)CO)C[C@H]2C)cc1`: the growth inhibition call was “inactive”.

With `COc1ccc(NC(=O)N(C)C[C@H]2OCCCC[C@H](C)Oc3ccc(NS(=O)(=O)c4ccc(C)cc4)cc3C(=O)N([C@@H](C)CO)C[C@@H]2C)cc1`, the growth inhibition call was “inactive”. The entry for `O=C(C[C@H]1C[C@@H]2c3cc(NS(=O)(=O)c4ccc(F)cc4)ccc3O[C@@H]2[C@@H](CO)O1)NC1CCCCC1` is “inactive”.

`C=C1C[C@@]23CC[C@@H]4[C@@](C)(CCC[C@@]4(C)C(=O)OC)[C@H]2CC[C@@H]1C3`: the growth inhibition call is “inactive”. With `COc1ccc(S(=O)(=O)N(C)C[C@@H]2OCc3cnnn3CCCC(=O)N([C@@H](C)CO)C[C@H]2C)cc1`, the growth inhibition call was “inactive”. The result for `COc1ccc(CC(N)C(=O)NC2C(CO)OC(n3cnc4c(N(C)C)ncnc43)C2O)cc1.Cl.Cl` (configuration not stated) reads “inactive”. As for `CC(=O)OC1(C(C)=O)CCC2C3C=C(C)C4=CC(=O)CCC4(C)C3CCC21C` (configuration not stated), the growth inhibition call was “inactive”. In the case of `Cc1ccc(S[C@]2(C(=O)NC3CC3)CC(=O)N(Cc3ccccc3C(F)(F)F)[C@@H]2c2ccc(CO)cc2I)cc1`, the growth inhibition call is “inactive”. As for `NNC(=O)c1nc(-c2ccccc2)no1`, the growth inhibition call was “inactive”.

With `O=P(O)(O)C(Sc1ccc(Cl)cc1)P(=O)(O)O`, the growth inhibition call is “inactive”.

Take `O=C(C[C@@H]1CC[C@@H]2[C@H](COC[C@H](O)CN2C(=O)Nc2ccc(C(F)(F)F)cc2)O1)NCCc1ccncc1`: the growth inhibition call is “inactive”. With `CC(C)NC(=N)NC(=N)Nc1ccc(Cl)cc1.Cl`, the growth inhibition call was “inactive”. Consider `C[C@@H]1CN([C@@H](C)CO)C(=O)Cc2cc(NS(=O)(=O)c3cn(C)cn3)ccc2O[C@H]1CN(C)Cc1ccc(C(=O)Nc2ccccc2N)cc1`, for which the growth inhibition call is “inactive”.

As for `CCCN(C)C[C@H]1OCCCC[C@@H](C)Oc2ccc(NS(=O)(=O)c3ccc(Cl)cc3)cc2C(=O)N([C@H](C)CO)C[C@@H]1C`, the growth inhibition call is “inactive”.

As to `O=C(C[C@@H]1CC[C@H]2[C@@H](COC[C@H](O)CN2S(=O)(=O)c2ccc(Cl)cc2)O1)NCC1CCCCC1`, the growth inhibition call was “inactive”. In the case of `O=C(N[C@H](c1ccc(Cl)cc1)c1cnccn1)C1CCN(Cc2ccc(Oc3ccccc3)cc2)CC1`, the growth inhibition call was “active”. The result for `COc1ccc(S(=O)(=O)N(C)C[C@H]2OCCCC[C@@H](C)Oc3ccc(NC(=O)Nc4c(C)noc4C)cc3C(=O)N([C@@H](C)CO)C[C@@H]2C)cc1` reads “inactive”; that for `C[C@H](CO)N1C[C@H](C)[C@H](CN(C)Cc2ccc(Cl)c(Cl)c2)Oc2ccc(NC(=O)Nc3ccccc3)cc2CC1=O`, “inactive”; that for `C[C@@H]1CN([C@H](C)CO)C(=O)Cc2cc(NC(=O)Nc3ccc(C(F)(F)F)cc3)ccc2O[C@@H]1CN(C)Cc1ccc(-c2ccccc2)cc1`, “inactive”.

As to `O=C(C[C@@H]1CC[C@@H]2[C@H](COC[C@H](O)CN2S(=O)(=O)c2ccc(Cl)cc2)O1)NCC1CCCCC1`, the growth inhibition call was “inactive”.

Regarding `COc1ccc(C#Cc2ccc3c(c2)[C@]2(C(=O)N3)[C@H](c3ccc(O)cc3)N3[C@H](c4ccccc4)[C@H](c4ccccc4)OC(=O)[C@H]3[C@@H]2C(=O)O)cc1`, the growth inhibition call was “inactive”. As to `COCC(=O)N1C[C@@H](C)[C@@H](OC)CN(C)C(=O)c2cc(NC(=O)Nc3cccc(F)c3)ccc2OC[C@H]1C`, the growth inhibition call is “inactive”. With `c1ccc(Nc2nc(-c3ccccc3)nc3ccccc23)cc1`, the growth inhibition call was “inactive”. Turning to `Cc1cccnc1[C@H](c1ccc(F)cc1)N(C)C(=O)C1CCN(CCOc2ccc(Cl)cc2Cl)CC1`, the growth inhibition call is “active”.

For the molecule `CC(=O)Oc1ccccc1C(=O)Nc1ncc([N+](=O)[O-])s1`, the growth inhibition call was “active”. Turning to `C[C@@H]1CN([C@H](C)CO)C(=O)c2cccc(NC(=O)Nc3ccc(F)cc3)c2O[C@@H]1CN(C)C(=O)Nc1ccc(C(F)(F)F)cc1`, the growth inhibition call is “inactive”. The result for `O=C(NO)c1cn(-c2cccc(C(=O)N3CCC4(CC3)C(=O)NCN4c3ccccc3)c2)nn1` reads “active”; that for `C[C@@H]1CCCCO[C@@H](CN(C)C(=O)Nc2ccc3c(c2)OCO3)[C@H](C)CN([C@@H](C)CO)C(=O)c2cc(NC(=O)Nc3ccccc3)ccc2O1`, “inactive”. As to `C[C@H](CO)N1C[C@H](C)[C@H](CN(C)S(=O)(=O)c2cn(C)cn2)Oc2ccc(NC(=O)NC3CCCCC3)cc2C1=O`, the growth inhibition call was “inactive”. The entry for `C[C@@H]1CN([C@H](C)CO)C(=O)c2cccc(NC(=O)Nc3ccc(C(F)(F)F)cc3)c2O[C@@H]1CN(C)C(=O)Nc1ccc(F)cc1` is “active”. As for `Cl.Cl.N=C(NCCCCCCNC(=N)NC(=N)Nc1ccc(Cl)cc1)NC(=N)Nc1ccc(Cl)cc1`, the growth inhibition call is “active”. For the molecule `CCC[C@H]1CN(S(=O)(=O)c2c(C)cc(C)c3nonc23)C[C@@H]1N`, the growth inhibition call was “inactive”. The entry for `Cc1ccc(S(=O)(=O)N(C)C[C@@H]2Oc3ccc(NC(=O)Nc4cccc5ccccc45)cc3C(=O)N([C@@H](C)CO)C[C@H]2C)cc1` is “inactive”; for `Cc1noc(C)c1S(=O)(=O)N(C)C[C@@H]1Oc2ccc(NS(C)(=O)=O)cc2CC(=O)N([C@H](C)CO)C[C@H]1C` it is “inactive”; for `O=C(N[C@H]1C=C[C@H](CC(=O)N2CCOCC2)O[C@@H]1CO)c1ccccn1` it is “inactive”. As to `C[C@H](CO)N1C[C@H](C)[C@H](CN(C)Cc2ccc(C(=O)Nc3ccccc3N)cc2)Oc2ccc(NC(=O)Cn3cnnn3)cc2C1=O`, the growth inhibition call is “inactive”.

In the case of `C[C@@H]1CN([C@H](C)CO)C(=O)Cc2cc(NC(=O)Cc3cn(C)c4ccccc34)ccc2O[C@H]1CN(C)C`, the growth inhibition call was “inactive”. As to `O=C(C[C@@H]1C=C[C@@H](NC(=O)CN2CCOCC2)[C@@H](CO)O1)NCCc1ccncc1`, the growth inhibition call is “inactive”. The entry for `C[C@H](CO)N1C[C@H](C)[C@H](CN(C)C(=O)Nc2ccc(C(F)(F)F)cc2)Oc2c(NC(=O)Nc3ccc4c(c3)OCO4)cccc2C1=O` is “inactive”; for `C[C@@H]1CN([C@H](C)CO)C(=O)c2cccc(NC(=O)c3cnccn3)c2O[C@@H]1CN(C)S(=O)(=O)c1ccc(F)cc1` it is “inactive”; for `COc1cc(OC)cc(-c2ccc(-c3ccc([C@H]4CC(=O)C[C@@H](c5ccccc5)C45C(=O)OC(C)(C)OC5=O)cc3)cc2OC)c1` it is “inactive”. Consider `COc1ccc2c3c(n(c2c1)C)[C@H](CO)N(Cc1cc(cc(c1)OC)OC)C[C@]13CN(C1)C(=O)NC(C)C`, for which the growth inhibition call is “inactive”. Regarding `CCC[C@@H]1C[C@@H](C(=O)N[C@H]([C@H]2O[C@H](SC)[C@H](O)[C@@H](O)[C@H]2O)[C@H](C)O)N(C)C1`, the growth inhibition call is “active”.

`C[C@@H]1CN([C@H](C)CO)C(=O)c2c(c3ccccc3n2C)-c2ccccc2CO[C@@H]1CN(C)Cc1ccc(Cl)c(Cl)c1`: the growth inhibition call was “inactive”. Turning to `Cn1cnc(S(=O)(=O)N2C[C@H](O)COC[C@H]3O[C@H](CC(=O)NC4CCC4)CC[C@@H]32)c1`, the growth inhibition call is “inactive”.
